Pyk2 oligo antag: blocks oligomerization of human Pyk2 in cells | 99,000 compounds, 0.83% hits | Q14289 | Q293 cells, Pyk2 FERM NanoBiT luminescence; active compounds read low | z-score (the deposit names both 25 µM and 10 µM);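 active means Z-score of -3 or lower, scaled per plate to the spread of control and sample wells; inactive means z-score above -3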;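 further: negative z-score means lost luminescence so less FERM oligomerization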
E coli RNAP: blocks E. coli RNA polymerase transcription; P0A8V2; fluorescence transcription assay; inhibition, %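 (tested at 10 µM)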; 62,000 compounds, 0.2% hits; in the data active means inhibition above about 20%;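 further: 0% = enzyme without compound and 100% = no enzyme blank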
Mac1 fbg enh: increases human CD11b/CD18 adhesion to fibrinogen; P05107+P11215; K562 CD11b/CD18 adhesion to fibrinogen, ATPlite luminescence; activation, % at 10 µM; 93,000 compounds, 0.07% hits;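 active means 10 µM primary screen giving 50% or more activity, confirmed by 40% or more on retest at that dose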
Target sequence (P05107 whole entry, looked up, other chains not shown): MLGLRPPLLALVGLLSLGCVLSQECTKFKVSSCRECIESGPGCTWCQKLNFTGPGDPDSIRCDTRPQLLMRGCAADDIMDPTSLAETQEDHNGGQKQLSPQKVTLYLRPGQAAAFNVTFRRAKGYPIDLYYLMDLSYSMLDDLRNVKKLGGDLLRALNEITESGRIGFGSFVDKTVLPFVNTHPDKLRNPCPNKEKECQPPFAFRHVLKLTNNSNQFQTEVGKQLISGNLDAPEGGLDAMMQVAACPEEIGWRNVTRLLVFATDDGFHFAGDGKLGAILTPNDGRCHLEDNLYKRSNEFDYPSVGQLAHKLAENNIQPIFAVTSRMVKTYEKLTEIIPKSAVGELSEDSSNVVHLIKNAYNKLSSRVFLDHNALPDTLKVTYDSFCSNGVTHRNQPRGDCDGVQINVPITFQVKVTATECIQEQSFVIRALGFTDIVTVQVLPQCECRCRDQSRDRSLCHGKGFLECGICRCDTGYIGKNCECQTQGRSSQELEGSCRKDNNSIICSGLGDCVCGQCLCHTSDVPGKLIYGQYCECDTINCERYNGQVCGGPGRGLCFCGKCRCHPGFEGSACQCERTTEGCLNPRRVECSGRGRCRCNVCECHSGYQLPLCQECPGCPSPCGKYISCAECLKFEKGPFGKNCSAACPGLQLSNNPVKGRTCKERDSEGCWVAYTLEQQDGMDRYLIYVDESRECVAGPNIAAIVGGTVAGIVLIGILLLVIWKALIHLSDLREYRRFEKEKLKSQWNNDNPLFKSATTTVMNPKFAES
Mac1 fbg inh: blocks human CD11b/CD18 adhesion to fibrinogen | K562 CD11b/CD18 adhesion to fibrinogen, ATPlite luminescence; Mn2+ added to activate the integrin | 93,000 compounds, 0.54% hits | inhibition, % at 10 µM;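 active means primary inhibition of 50% or more at 10 µM, then 40% or more on retest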
Cav3 T inh: inhibitors of human Cav3.2 T-type calcium channel; Cav3.2-expressing cells, Fluo-4 calcium fluorescence FDSS; active compounds read low; B-score at 10 µM; 100,000 compounds, 4% hits; AID 449739;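 active means single-dose well whose peak fluorescence ratio is a statistical outlier from its plate by either plate-standardised score or position-corrected B-score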
An asterisk follows results filed as active; / = not tested or not shown. An excerpt weighted towards active compounds, which were near 4.2% of everything screened.

SMILES	Pyk2 oligo antag	E coli RNAP	Mac1 fbg enh	Mac1 fbg inh	Cav3 T inh
CC(=O)Nc1nonc1NC(C)=O	1.15	6.2	-5.3	7.3	0.12
COc1ccc(OCC(O)CNC(=O)c2ccc(Br)cc2)cc1 (configuration not stated)	0.42	2.6	-3.2	-1.0	-1.64
CCOc1ccc(NCc2nnc(SCC(=O)Nc3cc(C)on3)n2-c2ccc(OC)cc2)cc1	-0.62	25.1*	-1.8	6.9	1.12
CC(C)NC(=O)CC(c1ccccc1)c1cc(Br)ccc1O (configuration not stated)	-0.21	/	-1.0	-21.9	-3.27
Cc1ccc(C(=O)N2CCN3C(=O)c4ccccc4C23c2ccc(Cl)cc2)cc1 (configuration not stated)	-1.37	/	-2.6	0.2	-4.96*
CCOC(=O)N1CCN(c2nc(SC)nc3sc4c(c23)CC(C)(C)OC4)CC1	-0.56	1.1	-4.7	11.3	-4.65*
COC(C[C@@H](O)[C@@H](C)[C@@H](O)COCc1ccccc1)OC	/	/	/	/	-1.58
Clc1ccc2nc(C3CCN(Cc4nnnn4C4CCCCC4)CC3)[nH]c2c1	0.63	/	/	/	-2.65
COc1cccc(NC(=O)CN2CCN(S(=O)(=O)c3ccc(C(C)C)cc3)CC2)c1	-0.27	8.6	1.4	11.2	-7.27*
C=C1CCN([C@@H](Cc2ccccc2)C(=O)NCCC(C)C)S(=O)(=O)c2ccccc21	/	/	/	/	-1.47
COc1ccc(OC)c(NC(=O)Cc2coc3ccc4ccccc4c23)c1	0.08	/	-3.9	4.1	-2
Nc1c(C(=O)c2ccccc2)sc(Nc2ccccc2)c1S(=O)(=O)c1ccccc1	-2.1	/	/	/	-3.81*
COC(=O)c1ccc(Oc2nc(Nc3ccc(C)c(C)c3)nc(N(C)C)n2)cc1	-1.25	/	-6.3	0.9	-1.46
COc1cc(-c2c(C#N)c(N)nc(SCc3ccncc3)c2C#N)cc(OC)c1OC	-4.07*	12.1	0.4	10.9	-0.00262
CCOC(=O)N1CCC(N2C(=O)c3ccccc3C2Nc2c(C)cccc2C)CC1 (configuration not stated)	/	/	3.2	4.9	/
CCCNC(=O)NC(=O)CSc1ccc2c(c1)OCCO2	0.09	/	-4.6	-8.3	-0.0281
Cn1c(=O)c2c(nc(CN3CCN(c4ccccc4)CC3)n2CCc2ccccc2)n(C)c1=O	0.32	/	/	/	-5.65*
COc1cccc(NC(=O)CSc2nnc(Cc3cccs3)n2-c2ccc(C)cc2)c1	-3.16*	/	5.6	8.4	-3.18
CCc1ccc(CNC(=O)C(=O)NCCc2ccc(OC)c(OC)c2)cc1	0.4	/	/	/	-5.31*
CNc1nc(OCC(F)(F)F)nc(N2CCOCC2)n1	0.39	/	-4.8	-0.3	0.267
Cc1ccc(/C=C/C(=O)Nc2sc3c(c2C#N)CCCC3)o1	/	/	37.1	-8.4	/
CCN(CC)CCN(Cc1cc2cc(C)ccc2[nH]c1=O)C(=O)Nc1ccccc1OC	0.49	-0.5	-0.2	12.3	0.152
c1ccc(C(c2nnnn2Cc2ccco2)N2CCN(c3nc4ccccc4s3)CC2)cc1 (configuration not stated)	-1.98	/	/	/	-3.39*
CCOC(=O)C1=C(C)N(CCCC(=O)NCc2ccc3c(c2)OCO3)C(=O)NC1c1ccc(Br)cc1 (configuration not stated)	/	/	/	/	-2.13
Cc1ccc(OCc2nc(C#N)c(N3CCN(Cc4ccccc4)CC3)o2)cc1	1.18	3.9	/	/	-5.89*
SMILES	Pyk2 oligo antag	E coli RNAP	Mac1 fbg enh	Mac1 fbg inh	Cav3 T inh
Cc1cc(C)nc(NS(=O)(=O)c2ccc(NC(=O)c3ccc(S(=O)(=O)N4CCOCC4)cc3)cc2)n1	-0.1	/	/	/	0.886
COc1ccc([N+](=O)[O-])cc1NC(=O)c1ccc(N(Cc2ccccc2Cl)S(C)(=O)=O)cc1	/	/	3.9	-10.3	/
O=C(Nc1ccc(F)cc1)c1ccc(CSc2ccccc2)o1	/	/	-9.7	97.1*	/
CCOC(=O)CSc1nc2c(sc(=S)n2-c2ccccc2OC)c(=O)n1Cc1ccco1	-0.4	/	-0.2	0.8	-5.63*
Cc1ccc(-c2nnn(C(C)C(=O)N3c4ccccc4CCc4ccccc43)n2)cc1 (configuration not stated)	-1.36	/	/	/	-5.26*
Cc1cccc(COCCN2CCN(S(=O)(=O)c3ccccc3)CCC2=O)c1	/	/	/	/	-0.238
CC(C)c1ccc(-c2nc(N3CCCCCC3)nc3n[nH]c(N)c23)cc1	-4.26*	/	2.7	19.1	0.134
Cn1c(-c2ccc3c(c2)OCO3)cnc1NCc1cccc(Cl)c1	0.34	5.6	0.1	-6.7	-4.77*
O=C(Nc1ncccc1Cl)C(Sc1ccccc1)c1ccccc1 (configuration not stated)	-0.87	/	-3.3	6.5	-1.18
C#CCOCCOCCOCCNc1nc(N2CCN(C(=O)[C@H](CCC(=O)O)n3cc(C(N)CO)nn3)CC2)nc(N2CCN(C(=O)[C@H](CCC(=O)O)n3cc(C(N)CC(C)C)nn3)CC2)n1 (some centres not stated)	/	/	/	/	0.888
CCc1ccc(CSc2nccn2-c2ccccc2)cc1	-1.16	/	/	/	-5.4*
COc1cccc(N2CCN(Cc3ccsc3)CC2)c1	-0.04	/	7.0	-0.2	/
Cc1ccc2nc(NC(=O)Cc3cccs3)sc2c1	-0.01	/	-2.5	7.7	-3.57*
CC1CCC(NC(=O)C2c3ccccc3C(=O)N2Cc2cccs2)CC1 (configuration not stated)	0.5	/	/	/	/
COc1cc(CCCN2C(=S)NC[C@@H]2CC2CCCCC2)cc(OC)c1OC	/	/	/	/	-0.967
CN(Cc1ccccc1)S(=O)(=O)c1ccc(C(=O)Nc2nnc(C3CC3)o2)cc1	-2.15	3.8	7.3	-5.4	-1.14
CO/N=C(/CNC(=O)c1ccc(F)cc1)c1ccc(Cl)cc1	-0.91	/	/	/	/
Oc1ccc(Br)cc1CNn1cnnc1	0.3	-4.5	/	/	-3.81*
CCOC(=O)c1c(N)sc(C(O)(C(F)(F)F)C(F)(F)F)c1-c1ccc(F)cc1	-0.96	/	/	/	-4.88*
COc1ccc(Oc2cn[nH]c2-c2ccc(O)cc2O)cc1	-3.55*	8.8	-6.0	19.4	-5.95*
COc1ccc(C2=NOC(C)(c3nnc(Cc4ccccc4)o3)C2)cc1 (configuration not stated)	/	/	/	/	0.26
CSc1nc(NCc2ccco2)c2c3c(sc2n1)CN(C)CC3	/	6.1	/	/	1.32
O=C(c1ccc2c(=O)n(C3CCCC3)c(=S)[nH]c2c1)N1CCc2ccccc21	0.22	/	-5.8	55.8	-4.58*
Cc1cc(NS(=O)(=O)c2ccccc2)c(C)c(Cl)c1O	-1.82	20.6*	-1.8	78.6	-2
CCOc1ccc2nc(NC(=O)c3ccc(OC)c(S(=O)(=O)N4CCOCC4)c3)sc2c1	-3.72*	/	2.7	-33.9	-0.459
CCn1cc(C(=O)OCC(=O)OC2CC(C)CCC2C(C)C)c(=O)c2ccc(C)nc21 (configuration not stated)	-0.89	8.8	3.8	-3.6	-6.38*
Cc1[nH]c2ccccc2c1SCC(=O)N1CCCc2ccccc21	/	/	1.6	0.4	-4.85*
COc1ccc(-c2noc(CSc3nnc(-c4ccccc4)n3C)n2)cc1	-0.1	/	0.8	-21.8	0.86
CCOC(=O)CSC1=C(C#N)C(c2ccccc2)C(C(C)=O)=C(C)N1 (configuration not stated)	-1.31	0.5	/	/	-1.01
Cn1c(=O)c2c(nc(NCc3ccc4c(c3)OCO4)n2Cc2ccccc2)n(C)c1=O	-1.68	-14.1	/	/	-5.98*

Bioassay records (PubChem BioAssay)
